The full list was thinned out, with hits kept by preference.
Cycloheximide cs – affects cycloheximide protein synthesis inhibition readout, counter-screen. cell reporter, cycloheximide protein synthesis inhibition counterscreen. max response, %. hit rate 12% among 300,000. AID 2314; in the data active = max response mostly above about 13%, no sharp cut-off; inactive = mostly below about 14%; note: read at 38.3 µM for the half of the compounds with a filed dose; 0% is about no effect
Shiga inhibitor – Shiga toxin inhibition; Vero cells, Shiga toxin protein synthesis inhibition reporter; inhibition, % at 38.7 µM; hit rate 9.2% among 290,000; AID 2315; in the data active = inhibition mostly above about 28%, no sharp cut-off; inactive = mostly below about 43%; note: 0% is about no effect
Giardia FBPA inh – inhibitors of Giardia lamblia fructose-1,6-bisphosphate aldolase | A8B2U2 | purified Giardia FBPA | Potency, µM (highest dose often 59.6 µM), inactives show at the highest dose activity, negative = inhibition, usual class: inhibitors | hit rate 0.71% among 290,000 | AID 2451; note: potency is the fitted concentration of half-maximal effect; % is set by controls: 0 for no effect and ±100 for the full control effect; nearly all actives have a fitted effect of over 55% in size
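40 nM FBPA preincubated 10 min at RT with compound (up to 57.5 uM final), then substrate plus GAPDH/TPI/NAD/arsenate coupling and diaphorase/resazurin added. Fluorescence read after 20 min at RT, 525/598 nm.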
TbPYK inhibitor – inhibitors of Trypanosoma brucei pyruvate kinase | Q57TT1 | TbPYK enzyme, Kinase-Glo Plus ATP luminescence, 45 min | Potency, µM (top dose mostly 76.8 µM), for the others: at the top dose activity, negative = inhibition, most hits filed as inhibitors | hit rate 0.12% among 410,000 | AID 624173; note: potency is the fitted concentration of half-maximal effect; % is set by controls: 0 for no effect and ±100 for the full control effect; nearly all actives have a fitted effect of over 50% in size
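Screened from lowest to highest concentration, compounds were pinned into TbPYK/substrate mixtures, and ADP (130 uM final) was added. Plates sat at room temperature for 45 min prior to Kinase-Glo Plus detection by luminescence.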
RE007 growth inh – less growth of the S. pombe RE007 Vpr strain. S. pombe RE007 Vpr strain, BacTiter-Glo ATP luminescence, 24 h. Potency, µM (series often up to 92.2 µM), for the others: top-dose activity change, negative = less growth, usual class: inhibitors. hit rate 0.21% among 360,000; active = well fitted falling curve with a large enough effect; inconclusive = small, poorly fitted or top-dose-only effect; inactive = no such curve, though single readings can be large or run the other way; note: potency is the fitted concentration of half-maximal effect; % is set by controls: 0 for no effect and ±100 for the full control effect; nearly all actives have a fitted effect of over 50% in size
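Fission yeast strain RE007, carrying one chromosomally integrated HIV-1 vpr copy, was seeded at OD 0.01 in PMG+AL medium with 23 nL pinned compound. After 24 h at 30 °C and 99% humidity, viability was read by BacTiter-Glo luminescence.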
LmPK inhibitor – blocks Leishmania mexicana pyruvate kinase activity; Potency, µM (highest dose often 57.5 µM), without a hit: top-dose activity change, negative = inhibition, actives largely listed as inhibitors; hit rate 0.37% among 290,000; Q27686; purified LmPK, Kinase-Glo ATP luminescence, 1 h; note: potency is the fitted concentration of half-maximal effect; % is set by controls: 0 for no effect and ±100 for the full control effect
Target sequence (Q27686 whole entry, looked up): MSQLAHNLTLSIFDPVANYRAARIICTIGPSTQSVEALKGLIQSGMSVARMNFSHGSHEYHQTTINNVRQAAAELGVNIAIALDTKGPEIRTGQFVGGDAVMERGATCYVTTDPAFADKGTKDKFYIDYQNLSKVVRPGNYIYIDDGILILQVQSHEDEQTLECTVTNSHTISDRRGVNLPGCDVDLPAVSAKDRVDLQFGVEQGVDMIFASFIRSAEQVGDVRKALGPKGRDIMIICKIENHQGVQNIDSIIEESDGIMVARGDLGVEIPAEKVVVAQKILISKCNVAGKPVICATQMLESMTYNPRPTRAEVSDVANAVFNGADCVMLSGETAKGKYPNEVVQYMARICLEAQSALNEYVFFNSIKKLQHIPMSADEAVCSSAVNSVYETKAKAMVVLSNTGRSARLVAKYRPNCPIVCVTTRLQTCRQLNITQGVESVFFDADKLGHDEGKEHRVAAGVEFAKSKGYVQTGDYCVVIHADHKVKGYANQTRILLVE
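Pyruvate kinase activity monitored as ATP production (luciferase luminescence). Conditions: 0.1 nM enzyme, 0.5 mM PEP, 0.1 mM ADP, 1 h, RT; normalized against uninhibited and no-enzyme wells.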
An asterisk follows results filed as active; ? = inconclusive; / = no result shown; + = active, no number; [ ] = remark or other dose. Unless noted, calls come from the whole dose curve; as a rule, active = well fitted curve in the direction sought with a large enough effect; inconclusive = small, poorly fitted or top-dose-only effect, or another doubt; inactive = no such curve, though single readings can be large; an effect the other way counts as inactive or inconclusive.

SMILES	Cycloheximide cs	Shiga inhibitor	Giardia FBPA inh	TbPYK inhibitor	RE007 growth inh	LmPK inhibitor
O=C(NCc1cccnc1)c1cn(-c2ccccc2)nc1-c1ccccc1	21*	20	6%	3%	9%	1%
CC(C)(C)N(Cc1ccc2c(c1)OCO2)C(=O)/C=C\S(=O)c1ccccc1 (stereo unspecified)	/	/	/	-1%	34%	/
O=C(NCc1ccccc1)c1c[nH]c2ccc(S(=O)(=O)Nc3ccc4c(c3)OCCO4)cc2c1=O	12	49*	-5%	-10%	-2%	7%
CCC1(C)COC(c2ccc3c(c2)OCO3)OC1 (stereo unspecified)	/	/	/	4%	-9%	/
CN(CCCNC(=O)c1cc2c(=O)n(C)c3ccccc3c2s1)Cc1ccccc1	/	/	/	-8%	/	/
O=C(CSc1cccc[n+]1[O-])Nc1ccc(N2CCOCC2)cc1	7	38	-19%	/	/	-2%
Cn1c(N)c(C(=O)CSc2ccccn2)c(=O)n(C)c1=O	15	47*	4%	-17%	0%	-2%
Cc1ccc(NC(=O)n2ncc3c(C)cccc32)c(C)c1	38*	34*	-6%	3%	12%	2%
O=C(N/N=C/c1ccc(F)cc1)c1ccccc1	33*	126*	-5%	-10%	-8%	-18%
CCOC(=O)c1c(NC(=O)Nc2ccc(F)cc2)sc(C(=O)N(C)C)c1C	/	/	/	-4%	/	/
COc1ccc(OCC(=O)Nc2cccc(NC(=O)c3ccco3)c2)cc1	15	30	-1%	-7%	-18%	-3%
COc1cccc2sc3cc(C#Cc4ccccn4)ccc3c(=O)c12	/	/	/	-15%	-5%	/
CSc1ccccc1C(=O)NC1CCSc2ccccc21 (stereo unspecified)	9	25	-11%	1%	4%	1%
COc1ccc(CN2COc3ccc4c(-c5ccc(OC)cc5)cc(=O)oc4c3C2)cc1	/	/	/	-6%	/	/
Cc1ccccc1NC(=O)c1cnn(-c2ccccc2)c1C	42*	75*	-6%	-7%	-1%	3%
COC(=O)c1cccc(NC(=O)c2cccnc2C(=O)O)c1C	29*	59*	?	7%	-6%	-2%
COc1cccc(C(=O)Nc2ccc(NC(=O)C3C4C=CC(C4)C3C(=O)O)cc2)c1 (stereo unspecified)	41*	142*	/	1%	-11%	-2%
CC(C)c1cc(C(N)=O)c(NC(=O)c2cccc(COc3ccc(Cl)cc3)c2)s1	70*	200*	-6%	1%	-3%	0%
CSc1ccc(CNc2ccc(C)c(C)c2)cc1	25*	79*	-3%	5%	-9%	0%
Cn1c(-c2ccc(Br)o2)nc2cc(Br)ccc21	52*	104*	0%	?	-8%	-25%
O=c1c(-c2ccccc2)nc(-c2ccccc2)cn1O	21*	19	-10%	2%	11%	-6%
CC(C)=NNc1nc(-c2ccccc2)c(C)s1	36*	104*	-9%	-8%	-5%	7%[11.5 µM]
O=c1c2ccccc2nc(-c2ccccc2)n1-c1ccccc1	0	-3	6%	3%	10%	-1%
Cc1cc(C(=O)N/N=C/c2cccc([N+](=O)[O-])c2)c(C)o1	6	1	1%	0%	-8%	-1%
COc1ccc(CCn2c3c(c(=O)[nH]c2=O)C(NC(=O)c2ccc(C(C)(C)C)cc2)(C(F)(F)F)C(=O)N3)cc1OC (stereo unspecified)	/	/	/	-6%	/	/
SMILES	Cycloheximide cs	Shiga inhibitor	Giardia FBPA inh	TbPYK inhibitor	RE007 growth inh	LmPK inhibitor
Nc1nc(N)nc(-c2cccc([N+](=O)[O-])c2)n1	/	/	/	1%	12%[18.4 µM]	/
Cc1cc(C)nc(NN=CC2=C(N3CCOCC3)/C(=C/c3ccc(Cl)cc3)CC2)n1	/	/	/	3%	-4%	/
Cc1cccc(NC(=O)CN2CCCCCC2)c1	6	19	-27%	1%	11%	2%
CCN1CCN(C(=O)C(C)Sc2nc3nc(C)cc(C)n3n2)CC1 (stereo unspecified)	/	/	/	0%	6%	/
O=c1cc(-c2ccc(Cl)cc2)[nH]c2ccccc12	1	21	1%	1%	-15%	5%
Cc1nc(NC(=O)CCc2ccccc2)sc1C	40*	68*	-1%	4%	24%	-1%
Cc1csc(NC(=O)CCCc2cccs2)n1	46*	48*	-1%	7%	33%	6%
CC(=O)N1c2ccc(S(=O)(=O)N(C)CC(=O)NCc3ccc(C)cc3)cc2CC1C (stereo unspecified)	13	2	/	1%	-13%	-2%
CCOC(=O)c1cnc(SCC(=O)OC)nc1N	34*	72	0%	3%	-2%	0%
Nc1nc(O)c(N=Nc2ccc(S(N)(=O)=O)cc2)c(=O)[nH]1	-3	4	4%	5%	8%	0%
Cc1ccnc(NC(=O)C2COc3ccccc3O2)c1 (stereo unspecified)	65*	56*	1%	1%	-9%	-14%
[NH-]CCC([O-])=NC(Cc1cnc[nH]1)C(=O)[O-].[Zn+2] (stereo unspecified)	/	/	/	2%	/	/
Cc1ccc(CNC(=O)c2sc3nc(-c4ccccc4)cn3c2C)cc1	/	/	/	2%	/	/
O=c1c2ccccc2cnn1Cc1n[nH]c(=S)n1-c1cc(Cl)cc(Cl)c1	0	19	16%	6.3µM*	2%	-25%
CCOC(=O)c1ccc(OCC(=O)c2ccc(O)cc2O)cc1	18*	50*	10%	4%	1%	3%
CC(C)Cc1cc(C(=O)Nc2ccc(F)cc2F)no1	56*	90*	6%	2%	-3%	-21%
O=C(Nc1cccc(-c2cn3c(n2)SCC3)c1)c1ccc2ccccc2n1	45*	133*	-9%	-6%	2%	1%
COc1ccc(C(=O)Nc2ccc(C(=O)c3ccccc3)cc2)cc1	/	/	/	-12%	4%	/
Nc1ccc2c(c1)oc1ccccc12	27*	50*	0%	6%	?	-4%
O=C(NCC(c1ccco1)N1CCCC1)c1ccc(Cl)c(S(=O)(=O)N2CCc3ccccc32)c1 (stereo unspecified)	/	/	/	4%	20%	/
Cc1ccc(NC(=O)ON=C2CCCC2)cc1	55*	+	3%	1%	-8%	-2%
c1ccc(Oc2cc(-c3ccccc3)nc(-c3ccccc3)n2)cc1	-2	-6	0%	4%	-4%	-1%
O=C(CCN1C(=O)C2C3C=CC(C4CC34)C2C1=O)Nc1ccc(Cl)cc1O (stereo unspecified)	-3	-6	/	-11%	-7%	-3%
O=C(c1ccccc1)c1c[nH]c2cc3c(cc2c1=O)OCO3	-1	23	-2%	/	/	3%
COCc1cc(=O)n2[nH]c(C)cc2n1	-2	1	-25%	9%	5%	-3%
Cc1ccc(N2C(=O)c3n[nH]c(C)c3C2c2ccco2)cc1 (stereo unspecified)	37*	73*	-7%	-14%	-2%	-1%
